Inconclusive results are not listed. The source made the active and inactive calls. Calls follow the shape of the dose curve; as a rule, active = well fitted inhibition curve with a large enough effect; inconclusive = small, poorly fitted or top-dose-only effect; inactive = flat fitted curve, though single readings scatter.
How the values were obtained:
Assay in all cases: qHTS profiling for inhibitors of Plasmodium falciparum proliferation (AID 504749); also: nearly all actives have a fitted effect of over 60% in size
Conditions in all cases: P. falciparum in erythrocytes, SYBR Green DNA, 72 h; series mostly up to 28.7 µM
ATS95 = tested on: ATS95
Outline: (§1)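 Infected RBCs, 0.3% parasitemia/2.5% Hct final; cpd 72 h, 37 C, 5% CO2; lysis buffer with saponin/triton/SYBR Green I, o/n RT dark; FI 485/535; norm. to artemisinin (0.29 uM) and DMSO.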

C2A = tested on: C2A
Outline: as §1

CP185 = tested on: CP185
Outline: as §1

CP191 = tested on: CP191
Outline: as §1

CP192 = tested on: CP192
Outline: as §1

CP194 = tested on: CP194
Outline: as §1

CP201 = tested on: CP201
Outline: as §1

CP203 = tested on: CP203
Outline: as §1

CP211 = tested on: CP211
Outline: as §1

CP215 = tested on: CP215
Outline: as §1

CP217 = tested on: CP217
Outline: as §1

CP237 = tested on: CP237
Outline: as §1

CP238 = tested on: CP238
Outline: as §1

CP247 = tested on: CP247
Outline: as §1

CP250 = tested on: CP250
Outline: as §1

CP252 = tested on: CP252
Outline: as §1

CP256 = tested on: CP256
Outline: as §1

CP260 = tested on: CP260
Outline: as §1

CP262 = tested on: CP262
Outline: as §1

CP265 = tested on: CP265
Outline: as §1

Measured: Potency

O=C(O)/C=C/C(=O)Nc1ccc(S(=O)(=O)Nc2nccs2)cc1
inactive: ATS95 | C2A | CP185 | CP191 | CP192 | CP194 | CP201 | CP203 | CP211 | CP215 | CP217 | CP237 | CP238 | CP247 | CP250 | CP252 | CP256 | CP260 | CP262 | CP265

CC(=O)Oc1cc(C(F)(F)F)ccc1C(=O)O
inactive: ATS95 | C2A | CP185 | CP191 | CP192 | CP194 | CP201 | CP203 | CP211 | CP215 | CP217 | CP237 | CP238 | CP247 | CP250 | CP252 | CP256 | CP262 | CP265

CCOC(=O)[C@@H](N)CS
inactive: ATS95 | C2A | CP185 | CP191 | CP192 | CP194 | CP201 | CP203 | CP211 | CP215 | CP217 | CP237 | CP238 | CP247 | CP250 | CP252 | CP256 | CP260 | CP262 | CP265

Cc1cc(-c2ccc(N=Nc3ccc4c(S(=O)(=O)O)cc(S(=O)(=O)O)c(N)c4c3O)c(C)c2)ccc1N=Nc1ccc2c(S(=O)(=O)O)cc(S(=O)(=O)O)c(N)c2c1O
inactive: ATS95 | C2A | CP185 | CP191 | CP192 | CP194 | CP201 | CP203 | CP211 | CP215 | CP217 | CP237 | CP238 | CP247 | CP250 | CP252 | CP256 | CP262 | CP265

CO/N=C(\C(=O)N[C@@H]1C(=O)N2C(C(=O)[O-])=C(C[n+]3cccc4c3CCC4)CS[C@H]12)c1csc(N)n1
inactive: ATS95 | C2A | CP185 | CP191 | CP192 | CP194 | CP201 | CP203 | CP211 | CP215 | CP217 | CP237 | CP238 | CP247 | CP250 | CP252 | CP256 | CP262 | CP265

CC1=CCC2CC1C2(C)C (stereo not given)
inactive: ATS95 | C2A | CP185 | CP191 | CP192 | CP194 | CP201 | CP203 | CP211 | CP215 | CP217 | CP237 | CP238 | CP247 | CP250 | CP252 | CP256 | CP260 | CP262 | CP265

CCC(Cc1c(I)cc(I)c(O)c1I)C(=O)O (stereo not given)
inactive: ATS95 | C2A | CP185 | CP191 | CP192 | CP194 | CP201 | CP203 | CP211 | CP215 | CP217 | CP237 | CP238 | CP247 | CP250 | CP252 | CP256 | CP260 | CP262 | CP265

OCC(O)CO
inactive: ATS95 | C2A | CP185 | CP191 | CP192 | CP194 | CP201 | CP203 | CP211 | CP215 | CP217 | CP237 | CP238 | CP247 | CP250 | CP252 | CP256 | CP260 | CP265

Cc1cc(=O)c(C(=O)N[C@@H](C(=O)N[C@@H]2C(=O)N3C(C(=O)O)=C(CSc4nnnn4C)CS[C@H]23)c2ccc(O)cc2)c[nH]1
inactive: ATS95 | C2A | CP185 | CP191 | CP192 | CP194 | CP201 | CP203 | CP211 | CP215 | CP217 | CP237 | CP238 | CP247 | CP250 | CP252 | CP256 | CP260 | CP262 | CP265

CC(CC=O)CCCC(C)(C)O (stereo not given)
inactive: ATS95 | C2A | CP185 | CP191 | CP192 | CP194 | CP201 | CP203 | CP211 | CP215 | CP217 | CP237 | CP238 | CP247 | CP250 | CP252 | CP256 | CP260 | CP262 | CP265

Cc1ccc(S(=O)(=O)NCl)cc1
inactive: ATS95 | C2A | CP185 | CP191 | CP192 | CP194 | CP201 | CP203 | CP211 | CP215 | CP217 | CP237 | CP238 | CP247 | CP250 | CP252 | CP256 | CP260 | CP262 | CP265

O=S(=O)(O)CC(S)CS (stereo not given)
inactive: ATS95 | C2A | CP185 | CP191 | CP192 | CP194 | CP201 | CP203 | CP211 | CP215 | CP217 | CP237 | CP238 | CP247 | CP250 | CP252 | CP256 | CP260 | CP262 | CP265

C[Si](C)(C)O[Si](C)(C)C
inactive: ATS95 | C2A | CP185 | CP191 | CP192 | CP194 | CP201 | CP203 | CP211 | CP215 | CP217 | CP237 | CP238 | CP247 | CP250 | CP252 | CP256 | CP260 | CP265

CC(=O)N=c1sc(S(N)(=O)=O)nn1C
inactive: ATS95 | C2A | CP185 | CP191 | CP192 | CP194 | CP201 | CP203 | CP211 | CP215 | CP217 | CP237 | CP238 | CP247 | CP250 | CP252 | CP256 | CP260 | CP262 | CP265

Reference: PubChem BioAssay (NCATS)
